# Publication PMC7862700, “An all-to-all approach to the identification of sequence-specific readers for epigenetic DNA modifications on cytosine”
# Tests used:
# Assay in all cases: DAPPL (digital affinity profiling via proximity ligation, sequencing); 10 mM Tris-HCl pH 7.5, 50 mM NaCl, 1 mM DTT, 4% glycerol, room temperature, 30 min; GST-TFs on glutathione beads, 16-mer random dsDNA library, 0.1% formaldehyde crosslink after washing; high values mean tight binding
# Details in all cases: protein: recombinant; tags: N-terminal GST; dsDNA, one strand shown
# FEV = biological target: T1, FEV (Homo sapiens, UniProt Q99581 1-238)
# T1 sequence: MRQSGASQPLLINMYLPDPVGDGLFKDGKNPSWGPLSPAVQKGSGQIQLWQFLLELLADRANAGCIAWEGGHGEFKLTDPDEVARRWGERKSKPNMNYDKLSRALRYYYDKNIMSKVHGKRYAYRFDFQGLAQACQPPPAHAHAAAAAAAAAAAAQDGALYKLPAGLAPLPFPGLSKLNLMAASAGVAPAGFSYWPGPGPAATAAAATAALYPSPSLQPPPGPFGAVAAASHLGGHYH
# Procedure, shortened: (§1)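 GST fusions of human transcription factors were expressed in yeast and captured with glutathione beads. Once given DNA barcodes and pooled alongside a tag-only sample, they were incubated for 30 min at room temperature with 200 nmole of a random double-stranded 16-mer DNA library in Tris/NaCl/DTT/glycerol buffer, then washed, crosslinked (0.1% formaldehyde), proximity-ligated, PCR-amplified and sequenced on an Illumina NextSeq500. The binding signal of each hexamer is its read frequency for a factor divided by its frequency for the tag-only sample.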
# ETV5 = ETV5 (Homo sapiens, UniProt P41161 1-510)
# ETV5, sequence (P41161 whole entry): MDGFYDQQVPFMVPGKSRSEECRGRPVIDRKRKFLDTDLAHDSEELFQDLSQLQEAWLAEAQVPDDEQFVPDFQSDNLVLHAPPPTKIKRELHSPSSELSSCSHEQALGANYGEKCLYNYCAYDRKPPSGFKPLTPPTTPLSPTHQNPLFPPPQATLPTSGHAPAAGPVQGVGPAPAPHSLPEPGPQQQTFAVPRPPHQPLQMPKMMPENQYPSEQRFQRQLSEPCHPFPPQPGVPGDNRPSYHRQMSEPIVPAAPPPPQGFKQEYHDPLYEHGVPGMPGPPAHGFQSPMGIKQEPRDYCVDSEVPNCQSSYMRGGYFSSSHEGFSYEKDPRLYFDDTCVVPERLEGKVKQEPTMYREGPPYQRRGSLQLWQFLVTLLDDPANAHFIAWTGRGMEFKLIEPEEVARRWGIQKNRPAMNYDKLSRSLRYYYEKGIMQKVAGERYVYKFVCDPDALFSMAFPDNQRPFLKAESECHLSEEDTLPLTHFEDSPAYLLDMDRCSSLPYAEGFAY
# Procedure, shortened: as §1
# SPIC = biological target: T2, SPIC (Homo sapiens, UniProt Q8N5J4 1-248)
# T2 sequence: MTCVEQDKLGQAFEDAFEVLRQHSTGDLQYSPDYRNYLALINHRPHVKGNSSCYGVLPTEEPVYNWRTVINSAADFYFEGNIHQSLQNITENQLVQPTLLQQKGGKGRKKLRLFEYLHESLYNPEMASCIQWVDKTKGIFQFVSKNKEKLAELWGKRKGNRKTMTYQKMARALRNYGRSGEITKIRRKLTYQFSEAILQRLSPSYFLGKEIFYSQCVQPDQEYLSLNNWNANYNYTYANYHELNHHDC
# Procedure, shortened: as §1
# ELF4 = ELF4 (Homo sapiens, UniProt Q99607 1-663)
# ELF4, sequence (Q99607 whole entry): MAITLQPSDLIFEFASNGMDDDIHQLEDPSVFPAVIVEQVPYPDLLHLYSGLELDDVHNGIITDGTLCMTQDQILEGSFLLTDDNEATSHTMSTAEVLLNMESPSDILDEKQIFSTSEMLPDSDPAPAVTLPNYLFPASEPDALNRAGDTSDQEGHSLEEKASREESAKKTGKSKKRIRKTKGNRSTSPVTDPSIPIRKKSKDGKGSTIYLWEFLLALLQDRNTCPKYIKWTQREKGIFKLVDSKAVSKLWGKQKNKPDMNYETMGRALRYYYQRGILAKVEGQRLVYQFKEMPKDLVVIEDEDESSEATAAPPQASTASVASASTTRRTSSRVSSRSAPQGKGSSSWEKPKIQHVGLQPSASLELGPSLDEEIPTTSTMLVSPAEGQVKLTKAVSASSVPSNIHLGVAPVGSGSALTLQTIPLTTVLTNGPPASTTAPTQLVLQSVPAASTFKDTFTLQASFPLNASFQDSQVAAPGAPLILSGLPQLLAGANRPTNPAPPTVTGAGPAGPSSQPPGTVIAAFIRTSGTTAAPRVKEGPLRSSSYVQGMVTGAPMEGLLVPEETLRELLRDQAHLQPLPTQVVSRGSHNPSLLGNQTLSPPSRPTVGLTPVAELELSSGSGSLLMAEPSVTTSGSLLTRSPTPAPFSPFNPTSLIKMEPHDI
# Procedure, shortened: as §1
# ELK4 = biological target: T3, ELK4 (Homo sapiens, UniProt P28324-2 1-405)
# T3 sequence: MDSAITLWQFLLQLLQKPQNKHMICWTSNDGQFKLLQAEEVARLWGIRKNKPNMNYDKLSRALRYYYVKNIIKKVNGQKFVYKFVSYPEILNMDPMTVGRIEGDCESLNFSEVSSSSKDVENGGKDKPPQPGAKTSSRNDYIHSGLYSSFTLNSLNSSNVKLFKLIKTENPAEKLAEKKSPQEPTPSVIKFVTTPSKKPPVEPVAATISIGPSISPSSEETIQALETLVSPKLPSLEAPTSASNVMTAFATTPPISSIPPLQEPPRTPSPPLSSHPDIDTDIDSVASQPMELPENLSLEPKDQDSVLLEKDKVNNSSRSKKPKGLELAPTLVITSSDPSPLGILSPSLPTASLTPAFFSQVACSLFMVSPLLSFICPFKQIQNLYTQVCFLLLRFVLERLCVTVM
# Procedure, shortened: as §1
# ETV2 = biological target: T4, ETV2 (Homo sapiens, UniProt O00321 1-342)
# T4 sequence: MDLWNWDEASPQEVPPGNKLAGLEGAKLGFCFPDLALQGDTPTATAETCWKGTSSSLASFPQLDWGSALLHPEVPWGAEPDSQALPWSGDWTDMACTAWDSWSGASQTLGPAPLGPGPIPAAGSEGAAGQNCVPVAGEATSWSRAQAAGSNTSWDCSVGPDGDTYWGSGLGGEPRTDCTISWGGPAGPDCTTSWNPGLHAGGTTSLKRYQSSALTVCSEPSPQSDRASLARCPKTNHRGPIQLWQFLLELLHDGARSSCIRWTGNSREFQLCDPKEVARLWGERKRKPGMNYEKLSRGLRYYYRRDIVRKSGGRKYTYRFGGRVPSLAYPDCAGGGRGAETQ
# Procedure, shortened: as §1
# ELF3 = biological target: T5, ELF3 (Homo sapiens, UniProt P78545 1-371)
# T5 sequence: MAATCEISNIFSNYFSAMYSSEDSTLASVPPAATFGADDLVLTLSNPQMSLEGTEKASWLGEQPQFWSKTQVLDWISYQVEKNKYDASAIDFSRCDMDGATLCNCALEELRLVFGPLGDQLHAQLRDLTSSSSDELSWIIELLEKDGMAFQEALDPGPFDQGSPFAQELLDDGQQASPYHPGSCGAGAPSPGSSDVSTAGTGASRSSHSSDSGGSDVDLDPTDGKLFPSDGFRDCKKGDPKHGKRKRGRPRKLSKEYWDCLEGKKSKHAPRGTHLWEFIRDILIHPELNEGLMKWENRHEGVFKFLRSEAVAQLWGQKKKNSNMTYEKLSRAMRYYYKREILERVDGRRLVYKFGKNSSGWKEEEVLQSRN
# Procedure, shortened: as §1
# ETV1 = ETV1 (Homo sapiens, UniProt P50549 1-477)
# ETV1, sequence (P50549 whole entry): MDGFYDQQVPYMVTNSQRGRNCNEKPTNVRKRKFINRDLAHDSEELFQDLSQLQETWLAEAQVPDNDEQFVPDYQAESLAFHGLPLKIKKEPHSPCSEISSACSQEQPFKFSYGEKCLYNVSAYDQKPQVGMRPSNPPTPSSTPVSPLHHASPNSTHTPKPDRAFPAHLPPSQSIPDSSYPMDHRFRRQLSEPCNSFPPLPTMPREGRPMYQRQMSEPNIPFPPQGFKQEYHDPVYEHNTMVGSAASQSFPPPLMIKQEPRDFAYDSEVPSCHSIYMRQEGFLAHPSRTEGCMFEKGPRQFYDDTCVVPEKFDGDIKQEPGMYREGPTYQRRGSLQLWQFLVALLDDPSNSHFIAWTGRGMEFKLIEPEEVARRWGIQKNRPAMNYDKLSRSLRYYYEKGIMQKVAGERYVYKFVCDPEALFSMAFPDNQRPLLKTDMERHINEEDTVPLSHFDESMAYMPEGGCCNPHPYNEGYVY
# Procedure, shortened: as §1
# ERF = biological target: T6, ERF (Homo sapiens, UniProt P50548 1-548)
# T6 sequence: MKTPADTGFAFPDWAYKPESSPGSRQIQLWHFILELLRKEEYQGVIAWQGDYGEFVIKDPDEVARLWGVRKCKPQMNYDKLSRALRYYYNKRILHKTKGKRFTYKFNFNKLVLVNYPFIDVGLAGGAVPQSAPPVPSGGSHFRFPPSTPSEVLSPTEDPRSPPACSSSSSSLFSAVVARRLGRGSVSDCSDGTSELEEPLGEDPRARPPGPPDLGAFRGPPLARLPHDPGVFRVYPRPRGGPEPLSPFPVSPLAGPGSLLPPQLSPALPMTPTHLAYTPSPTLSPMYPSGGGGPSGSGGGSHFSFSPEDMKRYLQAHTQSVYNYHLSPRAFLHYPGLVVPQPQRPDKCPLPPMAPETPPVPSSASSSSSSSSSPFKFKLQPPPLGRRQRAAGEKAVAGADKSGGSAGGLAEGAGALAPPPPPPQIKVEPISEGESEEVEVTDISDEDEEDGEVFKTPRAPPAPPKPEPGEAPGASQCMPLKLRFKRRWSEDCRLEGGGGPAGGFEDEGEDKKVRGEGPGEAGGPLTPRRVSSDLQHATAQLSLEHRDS
# Procedure, shortened: as §1
# ETV3L = biological target: T7, ETV3L (Homo sapiens, UniProt Q6ZN32 1-361)
# T7 sequence: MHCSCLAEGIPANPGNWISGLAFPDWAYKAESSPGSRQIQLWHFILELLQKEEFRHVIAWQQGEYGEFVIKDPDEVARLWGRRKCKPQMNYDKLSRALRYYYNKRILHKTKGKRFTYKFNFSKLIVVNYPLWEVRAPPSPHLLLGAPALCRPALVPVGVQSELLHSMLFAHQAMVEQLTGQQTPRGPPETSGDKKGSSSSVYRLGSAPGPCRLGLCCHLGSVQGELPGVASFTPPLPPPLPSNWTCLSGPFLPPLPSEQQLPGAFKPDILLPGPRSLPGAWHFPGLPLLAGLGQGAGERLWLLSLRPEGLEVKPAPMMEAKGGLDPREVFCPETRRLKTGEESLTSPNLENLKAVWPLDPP
# Procedure, shortened: as §1
# ETS2 = biological target: T8, ETS2 (Homo sapiens, UniProt P15036 1-469)
# T8 sequence: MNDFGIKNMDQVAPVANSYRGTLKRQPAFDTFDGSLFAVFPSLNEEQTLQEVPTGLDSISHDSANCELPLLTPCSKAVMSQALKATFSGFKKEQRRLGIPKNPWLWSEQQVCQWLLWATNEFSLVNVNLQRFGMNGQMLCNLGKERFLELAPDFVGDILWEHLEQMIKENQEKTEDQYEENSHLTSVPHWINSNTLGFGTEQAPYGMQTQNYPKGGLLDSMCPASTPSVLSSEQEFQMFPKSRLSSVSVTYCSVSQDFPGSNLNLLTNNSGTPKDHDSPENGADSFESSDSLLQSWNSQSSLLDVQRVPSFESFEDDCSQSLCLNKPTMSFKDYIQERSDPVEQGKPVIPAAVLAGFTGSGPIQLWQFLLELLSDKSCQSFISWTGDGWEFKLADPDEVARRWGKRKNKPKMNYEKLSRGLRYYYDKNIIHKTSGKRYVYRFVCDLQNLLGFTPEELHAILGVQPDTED
# Procedure, shortened: as §1
# SPDEF = biological target: T9, SPDEF (Homo sapiens, UniProt O95238 1-335)
# T9 sequence: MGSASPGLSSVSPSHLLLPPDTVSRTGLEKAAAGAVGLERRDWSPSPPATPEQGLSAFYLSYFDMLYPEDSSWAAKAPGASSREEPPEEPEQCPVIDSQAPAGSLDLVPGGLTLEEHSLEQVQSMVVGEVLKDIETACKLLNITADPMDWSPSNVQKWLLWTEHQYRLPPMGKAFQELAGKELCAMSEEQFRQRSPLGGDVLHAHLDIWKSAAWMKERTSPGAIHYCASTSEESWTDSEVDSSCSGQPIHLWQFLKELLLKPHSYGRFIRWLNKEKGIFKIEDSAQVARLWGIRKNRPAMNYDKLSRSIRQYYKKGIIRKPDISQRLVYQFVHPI
# Procedure, shortened: as §1
# ETV7 = biological target: T10, ETV7 (Homo sapiens, UniProt Q9Y603 1-341)
# T10 sequence: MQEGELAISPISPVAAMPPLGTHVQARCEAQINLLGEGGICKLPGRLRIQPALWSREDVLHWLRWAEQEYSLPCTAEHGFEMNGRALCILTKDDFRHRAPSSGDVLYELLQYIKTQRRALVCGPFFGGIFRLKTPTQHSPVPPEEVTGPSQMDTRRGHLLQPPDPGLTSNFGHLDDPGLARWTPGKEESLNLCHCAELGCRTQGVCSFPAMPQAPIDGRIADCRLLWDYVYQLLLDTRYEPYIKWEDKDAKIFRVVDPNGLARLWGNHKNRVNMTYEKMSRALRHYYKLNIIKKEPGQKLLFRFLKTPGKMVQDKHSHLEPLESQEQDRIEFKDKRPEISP
# Procedure, shortened: as §1
# ELF5 = biological target: T11, ELF5 (Homo sapiens, UniProt Q9UKW6-2 1-255)
# T11 sequence: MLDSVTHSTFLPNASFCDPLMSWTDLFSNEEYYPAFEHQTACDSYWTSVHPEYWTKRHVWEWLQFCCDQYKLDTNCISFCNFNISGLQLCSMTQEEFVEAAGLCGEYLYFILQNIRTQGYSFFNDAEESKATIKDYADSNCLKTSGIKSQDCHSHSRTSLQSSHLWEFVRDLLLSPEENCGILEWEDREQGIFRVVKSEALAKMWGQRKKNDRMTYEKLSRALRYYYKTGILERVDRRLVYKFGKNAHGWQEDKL
# Procedure, shortened: as §1
# ETV3 = biological target: T12, ETV3 (Homo sapiens, UniProt P41162-2 1-143)
# T12 sequence: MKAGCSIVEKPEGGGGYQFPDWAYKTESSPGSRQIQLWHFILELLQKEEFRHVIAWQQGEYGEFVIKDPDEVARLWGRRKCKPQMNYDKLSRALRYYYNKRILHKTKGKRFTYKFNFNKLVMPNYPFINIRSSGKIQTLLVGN
# Procedure, shortened: as §1
# ETV6 = ETV6 (Homo sapiens, UniProt P41212 1-452)
# ETV6, sequence (P41212 whole entry): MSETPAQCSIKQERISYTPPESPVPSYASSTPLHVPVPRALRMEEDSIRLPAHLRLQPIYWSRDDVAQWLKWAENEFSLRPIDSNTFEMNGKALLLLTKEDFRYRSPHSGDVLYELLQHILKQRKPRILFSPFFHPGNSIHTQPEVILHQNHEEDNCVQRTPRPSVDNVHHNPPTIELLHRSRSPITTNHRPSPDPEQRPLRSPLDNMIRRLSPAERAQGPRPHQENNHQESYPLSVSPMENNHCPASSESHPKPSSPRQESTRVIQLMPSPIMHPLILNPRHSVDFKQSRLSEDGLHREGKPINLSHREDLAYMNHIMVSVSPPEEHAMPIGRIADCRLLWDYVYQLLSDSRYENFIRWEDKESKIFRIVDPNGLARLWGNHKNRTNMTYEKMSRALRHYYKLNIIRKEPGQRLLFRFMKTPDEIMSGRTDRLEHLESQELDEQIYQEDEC
# Procedure, shortened: as §1
Sequence,binding signal (FEV),binding signal (ETV5),binding signal (SPIC),binding signal (ELF4),binding signal (ELK4),binding signal (ETV2),binding signal (ELF3),binding signal (ETV1),binding signal (ERF),binding signal (ETV3L),binding signal (ETS2),binding signal (SPDEF),binding signal (ETV7),binding signal (ELF5),binding signal (ETV3),binding signal (ETV6)
ACAGGA,"1.18 fold enrichment (6-mer frequency, TF over GST control)","1.19 fold enrichment (6-mer frequency, TF over GST control)","1.07 fold enrichment (6-mer frequency, TF over GST control)","1.04 fold enrichment (6-mer frequency, TF over GST control)","1.04 fold enrichment (6-mer frequency, TF over GST control)","1.06 fold enrichment (6-mer frequency, TF over GST control)","1.15 fold enrichment (6-mer frequency, TF over GST control)","1.16 fold enrichment (6-mer frequency, TF over GST control)","1.03 fold enrichment (6-mer frequency, TF over GST control)","1.11 fold enrichment (6-mer frequency, TF over GST control)","1.16 fold enrichment (6-mer frequency, TF over GST control)","1.37 fold enrichment (6-mer frequency, TF over GST control)","1.11 fold enrichment (6-mer frequency, TF over GST control)","1.28 fold enrichment (6-mer frequency, TF over GST control)","1.15 fold enrichment (6-mer frequency, TF over GST control)","1.19 fold enrichment (6-mer frequency, TF over GST control)"
ACTGCA,"1.18 fold enrichment (6-mer frequency, TF over GST control)","1.2 fold enrichment (6-mer frequency, TF over GST control)","1.34 fold enrichment (6-mer frequency, TF over GST control)","1.09 fold enrichment (6-mer frequency, TF over GST control)","1.25 fold enrichment (6-mer frequency, TF over GST control)","1 fold enrichment (6-mer frequency, TF over GST control)","1.08 fold enrichment (6-mer frequency, TF over GST control)","1.01 fold enrichment (6-mer frequency, TF over GST control)","1.13 fold enrichment (6-mer frequency, TF over GST control)","1.17 fold enrichment (6-mer frequency, TF over GST control)","1.12 fold enrichment (6-mer frequency, TF over GST control)","1.13 fold enrichment (6-mer frequency, TF over GST control)","1.07 fold enrichment (6-mer frequency, TF over GST control)","1.01 fold enrichment (6-mer frequency, TF over GST control)","1.17 fold enrichment (6-mer frequency, TF over GST control)","1.2 fold enrichment (6-mer frequency, TF over GST control)"
